Data from PubChem BioAssay (Tox21).
Inconclusive results are not listed. Activity calls are given as the source filed them. Calls come from the whole dose curve; as a rule, active = well fitted activation curve with a large enough effect in the signal ratio in the repeat runs (not every such curve was filed as active); inconclusive = weak or mixed curves, or effect the other way; inactive = flat fitted curve, though single readings scatter; the % refers to the signal ratio.

Assay: qHTS assay to identify small molecule agonists of the endoplasmic reticulum stress response signaling pathway (AID 1159516)
Conditions: ESRE-bla HeLa, ER stress beta-lactamase reporter, 5 h; series mostly up to 61 µM
Excerpt: National Center for Advancing Translational Sciences [NCATS]
NIH Chemical Genomics Center [NCGC]
U.S. Environmental Protection Agency [EPA]
National Institutes of Environmental Health Sciences [NIEHS]
National Toxicology Program [NTP]
U.S. Food and Drug Administration [FDA]
Endoplasmic Reticulum (ER) plays an important role in cellular signaling, protein folding/maturation, stress response, lipid biosynthesis, calcium storage and release etc. Under stress conditions, proteins in ER misfold or unfold, and leading to the expression of ER stress responsive genes. ER stress has been associated with a variety of pathophysiological conditions such as cancer, inflammation, neurodegenerative diseases, diabetes, ischemic heart disease etc. To identify the compounds that induce ER stress response, an ER stress reporter cell line, CellSensor ESRE-bla HeLa (Life Technologies, Carlsbad, CA) containing a beta-lactamase reporter gene under control of the Endoplasmic reticulum Stress Response Element (ESRE) was used to screen Tox21 10K compound library.
Tox21 Assay Protocol Summary:
ESRE-bla HeLa cells were dispensed at 1,500 cells/6 uL of assay medium per well into black wall/clear-bottom 1536-well plates using a Multidrop Combi (ThermoFisher Scientific, Waltham, MA) dispenser. After the assay plates were incubated at 37 C and 5% CO2 for an overnight, 23 nL of compounds dissolved in DMSO, positive controls or DMSO only was transferred to the assay plate by a Pintool station (Kalypsys, San Diego, CA). The assay plates were incubated at 37 C and 5% CO2 for 5 hr. One uL of LiveBLAzer B/G FRET substrate (Life Technologies) was added using a Flying Reagent Dispenser (Aurora Discovery, San Diego, CA) and the plates were incubated at room temperature for 2 hr. Fluorescence intensity (405 nm excitation, 460 nm and 530 nm emissions) was measured using an Envision plate reader (PerkinElmer, Shelton, CT).

SMILES | outcome
Cc1c(I)c(=O)n(-c2ccccc2)n1C | inactive
O=C(CS(=O)Cc1ccco1)NC/C=C\COc1cc(CN2CCCCC2)ccn1 (stereo not given) | inactive
O=S(=O)(O)CCN1CCN(CCO)CC1 | inactive
CC1COc2ccccc2N1 (stereo not given) | inactive
COC(=O)CCCCCCCC(=O)OC | inactive
CN(C)c1ccc(C=O)cc1 | inactive
COc1cc(N)ccc1C | inactive
CN1C(C)(C)CCCC1(C)C | inactive
C=C1CC/C=C(\C)CC[C@@H]2[C@@H]1CC2(C)C | inactive
Cc1cccc(C)c1OCC(C)N (stereo not given) | inactive
CCOCCOC(=O)/C=C/c1ccc(OC)cc1 | inactive
ClCCCl | inactive
CCOc1cc([N+](=O)[O-])c(OCC)cc1N1CCOCC1 | inactive
CCCCCCCCC1CCC(=O)O1 (stereo not given) | inactive
C[C@H](CCC(=O)O)[C@H]1CC[C@H]2[C@@H]3C(=O)C[C@@H]4CC(=O)CC[C@]4(C)[C@H]3CC(=O)[C@]12C | inactive
O=C(NCCc1c[nH]c2ccccc12)c1cccnc1 | inactive
O=C(CCN1CCN(CCO)CC1)N1c2ccccc2Sc2ccc(C(F)(F)F)cc21 | inactive
COCCOCCOCCOCCO | inactive
O=C(CCNNC(=O)c1ccncc1)NCc1ccccc1 | inactive
CC(COC(C)(C)C)OCCCO (stereo not given) | inactive

SMILES | outcome
CC(=O)c1ccc2c(c1)Cc1ccccc1-2 | inactive
CN(C)C(=O)CNC(=O)Cc1ccccc1 | inactive
CC(C)(C)OC(=O)c1ccc(O)cc1 | inactive
O=C(O)CCSSCCC(=O)O | inactive
Cc1ccc(S(=O)(=O)O)c(C)c1 | inactive
O=S(=O)(O)c1cc(O)c2ccc(Nc3ccccc3)cc2c1 | inactive
CC(C)CC(=O)O | inactive
CC(CC=O)CCCC(C)(C)O (stereo not given) | inactive
CC(C)(C)NC(N)=O | inactive
CCCCCCOC(=O)CC | inactive
COc1ccc(Br)c(C)c1 | inactive
CN=C(NC#N)Nc1ccc(C2=NNC(=O)CC2C)cc1 (stereo not given) | inactive
CCCCCCOc1ccccc1C(N)=O | inactive
COc1ccc(S(=O)(=O)N2c3ccc(Cl)cc3[C@@](O)(c3ccccc3Cl)[C@H]2C(=O)N2CCC[C@@H]2C(N)=O)cc1OC | inactive
CC(=O)NCc1c(I)c(NC(C)=O)c(I)c(C(=O)O)c1I | inactive
CCCCCCCCCCCCCC | inactive
C=C(C)C1CCC(C)(O)CC1 (stereo not given) | inactive
COc1ccc2c(c1)C(=O)N(CCc1ccc(S(=O)(=O)NC(=O)NC3CCCCC3)cc1)C(=O)C2(C)C | inactive
CC(C)C(=O)OCc1cccc(OC(=O)[C@@H]2N3C(=O)[C@@H](NC(=O)Cc4ccccc4)[C@H]3SC2(C)C)c1 | inactive
COc1cc2c(cc1OC)[C@@H]1CC(=O)[C@@H](CC(C)C)CN1CC2 | inactive
